Test [1] can be described thus: NCI Yeast Anticancer Drug Screen. Data for the rad50 strain (AID 155).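 Note: 0% = growth of vehicle-only cultures of the same strain.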 Conditions: S. cerevisiae rad50 strain growth inhibition; at 50.0 µM; stronger effect = higher value. An outline of the steps:
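Cells are treated with compound, grown, and their growth is then scored against vehicle-only cultures of the same repair-deficient yeast strain.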

A short description of test [2]: NCI Yeast Anticancer Drug Screen. Data for the mec2-1 strain (AID 157). The note with it: S. cerevisiae mec2-1 strain, at 50.0 µM, stronger effect = higher value. An outline of the steps:
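Each compound was tested on mec2-1 yeast, a strain altered in DNA damage repair or cell cycle control. Growth inhibition is reported relative to vehicle.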

Test [3] in a line: NCI Yeast Anticancer Drug Screen. Data for the sgs1 mgt1 strain (AID 161).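 Note: 0% = growth of cultures given vehicle only.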 Conditions: S. cerevisiae sgs1 mgt1 strain, at 50.0 µM, stronger effect = higher value. In outline:
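Read-out: growth inhibition vs vehicle controls. Cells: mutant yeast strain deficient in DNA damage repair.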

The nature of test [4]: NCI Yeast Anticancer Drug Screen. Data for the cln2 rad14 strain (AID 165).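 Note: 0% = growth equal to vehicle treated cultures.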 The note with it: S. cerevisiae cln2 rad14 strain, at 50.0 µM, stronger effect = higher value. In outline: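 Test compounds were added to cln2 rad14 yeast cultures; inhibition of growth was then determined by comparison with vehicle treatment.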
Test [5] in a line: NCI Yeast Anticancer Drug Screen. Data for the bub3 strain (AID 167). Conditions: S. cerevisiae bub3 mutant strain, at 50.0 µM, stronger effect = higher value. In outline:
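Part of a panel of yeast mutants defective in DNA damage repair or cell cycle regulation. Each strain is grown with compound, and inhibition is calculated relative to solvent-treated cultures.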

The nature of test [6]: NCI Yeast Anticancer Drug Screen. Data for the mlh1 rad18 strain (AID 175). Conditions: S. cerevisiae mlh1 rad18 strain growth inhibition; at 50.0 µM; stronger effect = higher value. An outline of the steps: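 Inhibition values reflect reduced growth of mutant yeast versus vehicle-treated controls following compound exposure; the mutations affect DNA damage repair.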

Molecules are shown by their SMILES. About 79,000 compounds went through this panel and 15% of them were active in at least one assay; those are over-represented in the sample as a whole. A number with no mark means an inactive call. Calls of active or inactive are those of the source. Cut-off read from the data, not from the text of the source: active = growth inhibition above about 70%; inactive = the rest.

On to `COC(=O)c1ccc(C=O)[nH]1`, for which the growth inhibition is 8% in test [1]; -22.1% in test [2]; 0.55% in test [3]; -10.5% in test [4]; 4.7% in test [5]; 7.25% in test [6].
Regarding `O=C(CNc1ccc(Cl)cc1Cl)NC1C=Cc2ccc(S(=O)(=O)Nc3ccc(Cl)cc3Cl)cc2C1=O` (stereo not given), the growth inhibition is 34.5% in test [1]; 20.4% in test [2]; 44% in test [3]; 14.2% in test [4]; 29.1% in test [5]; 33.1% in test [6].
Take `C=CC(C)(C)[C@@]12CC3C(=O)N[C@@H](Cc4ccccc4)C(=O)N3[C@@H]1N(C(C)=O)c1ccccc12` (stereo not given in full): the growth inhibition was 73.2% (active) in test [1]; 12.2% in test [2]; 16.7% in test [3]; 50.5% in test [4]; 45.6% in test [5]; 53.1% in test [6].
As to `CCC(=O)OCCN(C(=O)CC)c1ccccc1`, the growth inhibition is 35.6% in test [1]; 5.75% in test [2]; 22.2% in test [3]; -2.5% in test [4]; -0.05% in test [5]; 31.4% in test [6].
For `CC(C)=CC(=O)OC1C2C(CC(C)C3C(O)CC(=O)C13C)OC(=O)C2C` (stereo not given), the growth inhibition in test [1] is -0.3%; in test [2], -44.3%; in test [3], -0.2%; in test [4] it was 17.8%; in test [5], -27.9%; in test [6] it was -16.9%.
Take `CC(=O)C1C(=O)C(=O)N(Cc2ccccc2)C1=O` (stereo not given): the growth inhibition in test [1] was -20.4%; in test [2] it was -13.8%; in test [3], -27.4%; in test [4], -19.3%; in test [5] it was -7.4%; in test [6], -19.6%.
Consider `CC1(C)OC(=O)N=C1c1cccc(Cl)c1`, for which the growth inhibition in test [1] is -12.3%; in test [2], -17.8%; in test [3] it was -15.9%; in test [4], -5.9%; in test [5], 4.25%; in test [6] it was -3.7%.
Take `CC1(C)OC(C)(C)c2c1nnc(-c1cccc([N+](=O)[O-])c1)[n+]2[O-]`: the growth inhibition in test [1] was -19.5%; in test [2] it was -26.2%; in test [3], 18.6%; in test [4] it was 1.3%; in test [5], 11.6%; in test [6] it was -3.55%.
Regarding `O=C(O)c1nnn(Cc2ccccc2)c1C(=O)O`, the growth inhibition was 7.75% in test [1]; -6% in test [2]; -17.6% in test [3]; 2.35% in test [4]; 15.8% in test [5]; 20% in test [6].
As to `c1ccc2oc(-c3ccc4c(c3)OCO4)nc2c1`, the growth inhibition was 14.8% in test [1]; 42.8% in test [2]; 11.6% in test [3]; 4.5% in test [4]; -2.75% in test [5]; -0.2% in test [6].
In the case of `O=C1CC(C(F)(F)F)(C(F)(F)F)O1`, the growth inhibition in test [1] is 11.3%; in test [2], 19.4%; in test [3], -8.75%; in test [4] it was -58.2%; in test [5], 13.6%; in test [6], -19%.
With `COc1ccc(CN)cc1`, the growth inhibition in test [1] is -0.7%; in test [2], -9.6%; in test [3] it was -15.2%; in test [4], 2.75%; in test [5], 6.85%; in test [6] it was -2.6%.
As to `Oc1ccc(C2CCCC2)cc1`, the growth inhibition was -9.15% in test [1]; -30.1% in test [2]; -22.1% in test [3]; -14.7% in test [4]; -12.7% in test [5]; -17.4% in test [6].
Turning to `CC1CC(=O)c2cc3oc(=O)n(C)c3cc21` (stereo not given), the growth inhibition in test [1] is -3.4%; in test [2] it was -4.15%; in test [3], -6.2%; in test [4], -20.5%; in test [5], 19.2%; in test [6], -0.45%.
For `CCOC(=O)C(C)C1CCCc2c(C)ccc(C)c21` (stereo not given), the growth inhibition in test [1] was -8.25%; in test [2], 9.6%; in test [3], 1.25%; in test [4] it was -1.8%; in test [5] it was 8.5%; in test [6], 2.7%.
Consider `COc1ccc(NC(=O)CC(O)c2cccc(N)c2)cc1` (stereo not given), for which the growth inhibition in test [1] was 22.3%; in test [2], -26.4%; in test [3], 26.3%; in test [4], 7.1%; in test [5], 25.1%; in test [6], 12.5%.
On to `CCOC(=O)CN(c1c(C)cc(C)c(N(CC(=O)OCC)S(=O)(=O)c2ccccc2)c1C)S(=O)(=O)c1ccccc1`, for which the growth inhibition in test [1] was 40.5%; in test [2], 8.95%; in test [3], 24.8%; in test [4], -9.2%; in test [5], 4.5%; in test [6], 19.9%.
Take `CC(=O)OC[C@]1(O)CC[C@@]23CC1C[C@@H]2CCC1C(C)(C)CCC[C@@]13C` (stereo not given in full): the growth inhibition was 81.5% (active) in test [1]; 41.6% in test [2]; 64.8% in test [3]; 71.6% (active) in test [4]; 67.7% in test [5]; 64.4% in test [6].
On to `Cc1cc(-n2cnc3c(Cl)ncnc32)ccc1N`, for which the growth inhibition was 10.8% in test [1]; 5.3% in test [2]; 0.95% in test [3]; 5.05% in test [4]; 10.8% in test [5]; -9.1% in test [6].
With `c1ccc(CCOC(c2ccccc2)(c2ccccc2)c2ccccc2)cc1`, the growth inhibition in test [1] is -11.2%; in test [2] it was -9.25%; in test [3], 0.3%; in test [4] it was -61.6%; in test [5], -10.4%; in test [6] it was -26.2%.
